Assay results taken from the supplement of paper PMC4840960.

tested on: E18 rat cortical neuron-glia co-culture; assay: myelination (MBP fiber length per Olig2+ nucleus), % of 1 µM DAPT response (DMSO = 0) (% of DAPT); higher = more myelination, active = 50 or more; conditions: 5 µM; treatment time: 8 days (DIV5-DIV13)
Method in brief: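 Rat cortical co-cultures from E18 tissue were dissociated with papain and plated at 20,000 cells/well on 96-well plates coated with poly-d-lysine/laminin. From DIV5 to DIV13, library compounds were added at 1 or 5 µM in myelination medium. After fixation in 4 % paraformaldehyde, cultures were immunostained for MBP and Olig2 and counterstained with DAPI, and four 10X fields were analysed in each of duplicate wells. The myelination value is the length of continuous straight MBP fibers per Olig2+ nucleus, normalised so that 0.1 % DMSO is 0 and a 1 µM positive control is 100.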

myelination, inactive:
CC(C)(C(=O)O)c1ccc(C(O)CCCN2CCC(C(O)(c3ccccc3)c3ccccc3)CC2)cc1 (centres undefined) [Fexofenadine] 0.141, CO[C@H]1/C=C/O[C@@]2(C)Oc3c(C)c(O)c4c(O)c(c(/C=N/N5CCN(C)CC5)c(O)c4c3C2=O)NC(=O)/C(C)=C\C=C\[C@H](C)[C@H](O)[C@@H](C)[C@@H](O)[C@@H](C)[C@H](OC(C)=O)[C@@H]1C [Rifampicin] -2.96, Cc1cnc(C(=O)NCCc2ccc(S(=O)(=O)NC(=O)NC3CCCCC3)cc2)cn1 [Glipizide] -12.8, CC(COc1ccccc1Cc1ccccc1)N1CCCCC1 (centres undefined) [Benproperine] -4.27, CCN(Cc1ccncc1)C(=O)C(CO)c1ccccc1 (centres undefined) [Tropicamide] -16.2, Cc1cc(NS(=O)(=O)c2ccc(N)cc2)no1 [Sulfamethoxazole] -5.03, CC1=C(/C=C/C(C)=C/C=C/C(C)=C/C(=O)O)C(C)(C)CCC1 [Retinoic Acid] -10.5, Nc1nc2ccc(OC(F)(F)F)cc2s1 [Riluzole] -52.5, CCc1ccc(CCOc2ccc(CC3SC(=O)NC3=O)cc2)nc1 (centres undefined) [Pioglitazone] -17.1
